Results as given in PubChem BioAssay (NCATS).
Records with an inconclusive call do not appear. Activity calls are given as the source filed them. Calls come from the whole dose curve; as a rule, active = well fitted inhibition curve with a large enough effect; inconclusive = small, poorly fitted or top-dose-only effect; inactive = no such curve, though single readings can be large or run the other way.

Biological target: Rap guanine nucleotide exchange factor 3 (Homo sapiens) (UniProt O95398)
Assay: Counterscreen qHTS for antagonist of cAMP-regulated guanine nucleotide exchange factor 3 (EPAC1) (AID 1645888)
Details: Rap1B-BODIPY-GDP nucleotide exchange, fluorescence; series mostly up to 30.8 µM
Description: Assay Provider (PI): Xiaodong Cheng Ph.D. The University of Texas Medical Branch, […], TX MLPCN Grant: NS066510 In multi-cellular eukaryotic organisms, the effects of cAMP are transduced by two ubiquitously-expressed intracellular cAMP receptors, the classic protein kinase A/cAMP-dependent protein kinase (PKA/cAPK) and the more recently discovered exchange protein directly activated by cAMP/cAMP-regulated guanine nucleotide exchange factor (EPAC/cAMP-GEF). Both PKA and EPAC are ubiquitously expressed in all tissues, and an increase in intracellular cAMP levels will lead to the activation of both PKA and EPAC. Therefore, careful dissections of the individual role and relative contribution of EPAC and PKA within the overall cAMP signaling in various model systems are critical for further elucidating the mechanism of cAMP signaling. To date no EPAC-specific antagonists and agonist, as well as isoform-specific agonists have been reported, and developing EPAC-specific pharmacological probes to determine the physiological functions that EPAC play in the overall cAMP-mediated signaling remains a major challenge within the research field. Furthermore, identified regulators of EPAC may lead to new mechanism-based therapeutic strategies specifically targeting the EPAC / cAMP-signaling components as EPAC has been implicated to play important roles in major human pathological conditions such as diabetes, heart disease, and cancer. This qHTS will be used to screen the Molecular Libraries Small Molecule Repository (MLSMR) as a concentration-titration series using the NCGC unique quantitative screening (qHTS) platform to find activators for EPAC1. In addition, this assay will also be used as a counterscreen for the EPAC2 qHTS. This fluorescent based assay is developed and validated for EPAC1 that measures exchange using EPAC effector Rap1 complex with BODIPY-GDP, a GDP analog with a tethered fluorophores. Activators are identified by monitoring the change in fluorescence signal as the exchanged free BODIPY-GDP has a reduced fluorescence compared to Rap1-bound BODIPY-GDP. Increase in signal (activation) is the desired outcome for the EPAC1 agonist while no activity in this assay is desired for the EPAC2 agonist counterscreen. Reference: [1] de Rooij, J., Zwartkruis, F. J., Verheijen, M. H., Cool, R. H., Nijman, S. M., Wittinghofer, A., and Bos, J.L. (1998) Nature 396, 474-477. Kawasaki, H., Springett, G. M., Mochizuki, N., Toki, S., Nakaya, M., Matsuda, M., Housman, D. E., and Graybiel, A. M. (1998) Science 282, 2275-2279.
EPAC1 Counterscreen PROTOCOL TABLE SEQUENCE No. (e.g., 1, 2, 3, etc.); […] (e.g., Cells, Incubation, Reagent, etc.); VALUE and DESCRIPTION. 1. Reagent. 3 uL. [1x] 250 nM Rap1B-BODIPY-GDP, and 50 uM GDP. 2a. Compound. 23 nL. Control 6,572 uM cAMP (working concentration). 2b, 2c. Compound. 23 nL. Control activator and inhibitor; 234 - 30,000 uM cAMP and 16.4 - 10,000 uM. 2d. Compound. 46 nL. MLSMR follow-up library; 0.64 - 10,000 uM. 3. Time. 15 sec, 1000rpm. Centrifuge. 4. Time. 5 min. Incubation at room temperature. 5. Detector. Fluorescence. (Read 1), Ex/Em = 480 nm / 540 nm. 6. Time. 30 min. Incubation at room temperature. 7. Detector. Fluorescence. (Read 2), Ex/Em = 480 nm/ 540 nm. 8. Reagent. 1uL. Dispense either [4x] 10 uM cAMP or buffer. 9. Time. 15 sec, 1000 rpm. Centrifuge. 10. Time. 5 min. Incubation at room temperature. 11. Detector. Fluorescence. (Read 3), Ex/Em = 480 nm / 540 nm. 12. Time. 30 min. Incubation at room temperature. 13. Detector. Fluorescence. (Read 4), Ex/Em = 480 nm / 540 nm. NOTES (numbers refer to Sequence numbers above; values are from representative experiments) 1. Medium-binding black solid-bottom Greiner plates (789176-F). Dispense 3 uL of [1x] 250 nM Rap1B-BODIPY-GDP, and 50 uM GDP into columns 1 to 48. 2a. Control compound cAMP (6,572 uM, column 3, rows 1 to 32) single pin-transferred for a [final] of 50 uM. 2b. […]

Chain of Rap guanine nucleotide exchange factor 3 (Homo sapiens) (O95398 whole entry, looked up): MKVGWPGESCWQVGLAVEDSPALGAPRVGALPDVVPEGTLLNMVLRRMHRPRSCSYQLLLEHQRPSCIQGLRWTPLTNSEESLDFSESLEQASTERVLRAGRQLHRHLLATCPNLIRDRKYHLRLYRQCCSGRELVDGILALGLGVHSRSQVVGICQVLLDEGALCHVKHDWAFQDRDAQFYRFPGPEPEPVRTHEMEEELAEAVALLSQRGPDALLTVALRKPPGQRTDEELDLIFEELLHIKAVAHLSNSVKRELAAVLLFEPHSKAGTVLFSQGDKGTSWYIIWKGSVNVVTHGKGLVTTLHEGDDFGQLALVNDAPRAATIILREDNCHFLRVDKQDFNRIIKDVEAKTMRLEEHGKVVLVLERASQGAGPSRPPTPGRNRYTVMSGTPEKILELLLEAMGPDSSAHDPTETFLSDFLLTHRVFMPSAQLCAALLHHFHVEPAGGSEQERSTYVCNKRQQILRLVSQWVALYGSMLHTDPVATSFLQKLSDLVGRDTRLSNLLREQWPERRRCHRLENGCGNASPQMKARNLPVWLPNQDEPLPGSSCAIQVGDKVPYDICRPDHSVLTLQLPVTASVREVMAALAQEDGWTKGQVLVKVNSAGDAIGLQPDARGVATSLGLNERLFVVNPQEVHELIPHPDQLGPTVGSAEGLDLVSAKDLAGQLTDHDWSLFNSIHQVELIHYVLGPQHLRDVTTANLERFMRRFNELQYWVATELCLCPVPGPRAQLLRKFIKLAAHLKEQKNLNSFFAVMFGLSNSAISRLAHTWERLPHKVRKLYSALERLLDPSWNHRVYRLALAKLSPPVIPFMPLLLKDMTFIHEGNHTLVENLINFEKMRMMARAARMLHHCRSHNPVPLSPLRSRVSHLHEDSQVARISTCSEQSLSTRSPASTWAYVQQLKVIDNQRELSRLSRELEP

Row | Compound | outcome
1 | CC(=O)c1ccc(N2CCN(S(=O)(=O)c3ccc4c(c3)C(Cl)(Cl)C(=O)N4)CC2)cc1 | inactive
2 | Cc1ccc(P(=O)(CSC(=N)N)c2ccc(C)cc2)cc1 | inactive
3 | CCC(=O)NC(c1cccs1)c1cc(Cl)c2cccnc2c1O (stereo not given) | inactive
4 | CC(=O)NC(c1cc(Cl)c2ccccc2c1O)C(C)C (stereo not given) | inactive
5 | CCC(=O)NC(c1cccs1)c1cc(Cl)c2ccccc2c1O (stereo not given) | inactive
6 | CCC(=O)NC(c1cc(Cl)c2ccccc2c1O)C(C)C (stereo not given) | inactive
7 | CCOc1ccccc1CNc1ncnc2ccc(-c3c(C)noc3C)cc12 | inactive
8 | CN1C2CC(OC(=O)C(CO)c3ccccc3)CC1C1OC12 (stereo not given) | inactive
9 | CC(=O)NC(c1cccs1)c1cc(Br)c2cccnc2c1O (stereo not given) | inactive
10 | COc1cccc(-c2ccc3ncnc(N(C)Cc4ccco4)c3c2)c1 | inactive
11 | COc1ccc(N2C(=O)c3ccccc3C2=O)cc1 | inactive
12 | O=C(CSc1nc2ccccc2n1CCc1ccccc1)c1ccc(O)c(O)c1 | inactive
13 | CCN(CC)C(=O)CC(c1ccc2c(c1)OCO2)c1c(O)cc(OC)cc1OC (stereo not given) | inactive
14 | CC(/C=C1\SC(=S)N(CC(=O)O)C1=O)=C\c1ccccc1 | inactive
15 | CCC(=O)NC(c1ccco1)c1cc(Cl)c2ccccc2c1O (stereo not given) | inactive
16 | CC(=O)NC(c1ccco1)c1cc(Cl)c2ccccc2c1O (stereo not given) | inactive
17 | O=C1Cc2cc(S(=O)(=O)N3CCNCC3)ccc2N1 | inactive
18 | O=C(CSc1nnc(-c2cccc(S(=O)(=O)N3CCCC3)c2)n1-c1ccccc1)Nc1ccc(C(=O)O)cc1 | inactive
19 | CC(=O)NS(=O)(=O)c1ccc(NC(=O)c2cc(-c3ccc(C)c(C)c3)nc3ccccc23)cc1 | inactive
20 | Nc1ncnc2c1C(c1ccccc1)c1c(ccc3ccccc13)O2 (stereo not given) | inactive
